This note sets out measurements from PubChem BioAssay AID2284426 (EPA ToxCast).

SMILES strings stand for the structures. Active and inactive are the calls of the source. Rule for the calls: active = hit-call score of the fitted dose curve at least 0.9, where 1 is the maximum; inactive = score below 0.9.

The assay is described as follows: CCTE_Deisenroth_DEVTOX-GLR_Ecto_CellCount: Viability Assessment in CCTE's DevTox GLR-Ecto Assay, Deisenroth Lab. The method, then: CCTE_Deisenroth_DEVTOX-GLR_Ecto assay is a cell-based, multiplex-readout assay that uses RUES2-GLR, a human pluripotent cell line, with measurements taken at 48 hours after chemical dosing in a 384-well microplateCCTE_Deisenroth_DEVTOX-GLR_Ecto_CellCount is 1 of 4 assay components calculated from the CCTE_Deisenroth_DEVTOX-GLR_Ecto assay and it measures cell count. Using fluorescent nuclei staining, gain-of-signal activity can be used to understand changes in cell viability with fluorescent microscopy. It is designed to make measurements of nuclei counts as a surrogate for cell number, as detected with optical fluorescence microscopy by Perkin Elmer Harmony nuclei detection algorithm. To generalize the intended target to other relatable targets, this assay component is annotated to the cell cycle intended target family, where the subfamily is cytotoxicity.Data from the assay component CCTE_Deisenroth_DEVTOX-GLR_Ecto_CellCount was analyzed as 1 assay endpoint. The endpoint the percent change in the cell count relative to the 0.2% DMSO control in the CCTE_Deisenroth_DEVTOX-GLR_Ecto assay. Furthermore, this assay endpoint can be referred to as a […] readout, because this assay has produced multiple assay endpoints where this one serves as a measure of cytotoxicity.
All assay protocols are aligned to the DevTox GLR-Endo assay workflow. Cells are seeded into 384-well microplates for 24 hours prior to initiating differentiation in defined media for a total duration of 48 hours. A total of two chemical exposures are administered in 24-hour intervals during the 48-hour differentiation period. At the assay termination point, cells are fixed and stained with a fluorescent dye demarcating the nucleus. High-content imaging is used to acquire brightfield and fluorescent channel images across 5 fields per well. Cell identification and mean biomarker fluorescence intensities are calculated with image analysis software to determine the total cell counts for viability assessment and the biomarker expression frequency for each lineage-dependent assay. A typical experimental design tests a 10-point concentration series (1 nM - 200 uM) for 28 compounds in single technical replicate. Assay plate controls include non-differentiated pluripotent cells (baseline control), lineage-specific differentiated cells (differentiation control), and DMSO solvent exposed differentiated cells (solvent control). Experiments typically comprise a minimum of four experimental replicates (n=4).
For the compound `O=C1NC(=O)C(c2ccccc2)(c2ccccc2)N1`, the call was inactive.
Still for that read-out and setting: for `CC/C(=C(/CC)c1ccc(O)cc1)c1ccc(O)cc1` the value was “inactive”.
For orientation: AC50 means the midpoint of the concentration-response curve, whichever way the signal moves. On to `CS(=O)(=O)OCCCCOS(C)(=O)=O`, for which the concentration at half-maximal activity (AC50) was 20.4 µM (active).
On to `Nc1cccc2c1C(=O)N(C1CCC(=O)NC1=O)C2=O` (stereo unspecified), for which the compound was classed as inactive.
Regarding `CC1=C(/C=C/C(C)=C/C=C/C(C)=C/C(=O)O)C(C)(C)CCC1`, the half-maximal activity concentration (AC50) is 0.0242 µM (active).
For the compound `O=c1[nH]cc(F)c(=O)[nH]1`, the AC50 is 3.87 µM (active).
Take `CC(C)(c1ccc(O)cc1)c1ccc(O)cc1`: the call was inactive.
Still for that read-out and setting: the value for `CC(=O)Nc1ccc(O)cc1` was “inactive”; that for `Nc1nc2ncc(CNc3ccc(C(=O)N[C@@H](CCC(=O)O)C(=O)O)cc3)nc2c(=O)[nH]1` was “inactive”.
Same read-out and setting: the value for `O=C1NS(=O)(=O)c2ccccc21` was “inactive”; that for `CC1(C)S[C@@H]2[C@H](NC(=O)Cc3ccccc3)C(=O)N2[C@H]1C(=O)O` was “inactive”.
Still for that read-out and setting: for `CN(Cc1cnc2nc(N)nc(N)c2n1)c1ccc(C(=O)N[C@@H](CCC(=O)O)C(=O)O)cc1` the value was “inactive”.
`CC1=C(/C=C/C(C)=C/C=C/C(C)=C\C(=O)O)C(C)(C)CCC1`: the half-maximal activity concentration (AC50) is 0.46 µM (active).
In the case of `O=C1CCC(N2C(=O)c3ccccc3C2=O)C(=O)N1` (stereo unspecified), the call was inactive.
`CCN(CC)CCNC(=O)c1c(C)[nH]c(/C=C2\C(=O)Nc3ccc(F)cc32)c1C`: the half-maximal activity concentration (AC50) is 1.25 µM (active).
As for `CCCC(CCC)C(=O)O`, the call was inactive.
